Reference: PubChem BioAssay (NCI)
The panel holds about 83,000 compounds, 20% with a hit somewhere; the sample as a whole holds those more often.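 Each cell line was grown in a 96-well plate and treated with one concentration of compound for 48 hours. Values below 10 were considered active.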 Activity calls are given as the source filed them.

Assays:
Test in all cases: NCI-60 one-dose screen, 48 h (100 = growth as untreated, 0 = no growth, -100 = all killed)
Details in all cases: 10 µM
T-47D breast = test system: T-47D breast
BT-549 breast = test system: BT-549 breast
MDA-MB-435 melanoma = test system: MDA-MB-435 melanoma
SW-620 colon = test system: SW-620 colon
MCF7 breast = test system: MCF7 breast
HCT-116 colon = test system: HCT-116 colon
HCC-2998 colon = test system: HCC-2998 colon
KM12 colon = test system: KM12 colon

Measured: growth

CN(C)c1ccc(/C=N/NC(=O)c2cccc3ccccc23)c(Cl)c1
active: MDA-MB-435 melanoma -22.1%
inactive: T-47D breast 25.4% | BT-549 breast 45.3% | SW-620 colon 24.2% | MCF7 breast 15.1% | HCT-116 colon 31% | HCC-2998 colon 61.2% | KM12 colon 22.7%

COc1ccccc1-n1c(-c2csc(NC(C)=O)n2)n[nH]c1=S
inactive: T-47D breast 104% | BT-549 breast 94.7% | MDA-MB-435 melanoma 85.3% | SW-620 colon 105% | MCF7 breast 97.5% | HCT-116 colon 100% | HCC-2998 colon 101% | KM12 colon 104%

O=C(CCCNC(=O)c1nc(-c2ccccc2)n(-c2ccccc2)n1)NO
inactive: T-47D breast 94% | BT-549 breast 106% | MDA-MB-435 melanoma 109% | SW-620 colon 106% | MCF7 breast 92% | HCT-116 colon 85.6% | HCC-2998 colon 98.9% | KM12 colon 110%

O=C(CCC(C(=O)c1ccccc1)c1ccccc1)c1ccccc1 (configuration not stated)
active: MDA-MB-435 melanoma 4.52%
inactive: T-47D breast 66.6% | BT-549 breast 54.5% | SW-620 colon 41.9% | MCF7 breast 72% | HCT-116 colon 50.3% | HCC-2998 colon 76.6% | KM12 colon 34.5%

CC(C)(C)c1ccc(S(=O)(=O)N[C@H]2CC[C@H]3[C@@H]4CCc5cc(O)c([N+](=O)[O-])cc5[C@H]4CC[C@]23C)cc1
inactive: T-47D breast 46.6% | BT-549 breast 67.7% | MDA-MB-435 melanoma 80.3% | SW-620 colon 89.9% | MCF7 breast 54.1% | HCT-116 colon 32.6% | HCC-2998 colon 92.5% | KM12 colon 77.1%

Cc1cc(=O)n2nnc3cc(Cl)c(Cl)cc3n12
inactive: T-47D breast 76.3% | BT-549 breast 114% | MDA-MB-435 melanoma 103% | SW-620 colon 23.4% | MCF7 breast 96.3% | HCT-116 colon 91.8% | HCC-2998 colon 108% | KM12 colon 109%

COc1ccc(C(=O)COc2cccc(/C=C3\Cc4ccccc4C3=O)c2)cc1
inactive: T-47D breast 73.8% | BT-549 breast 74.5% | MDA-MB-435 melanoma 58.8% | SW-620 colon 89.5% | MCF7 breast 65.9% | HCT-116 colon 84.4% | HCC-2998 colon 92.9%

Cc1c2cnccc2c(C)c2c1oc1ccccc12
inactive: T-47D breast 77.5% | BT-549 breast 80.9% | MDA-MB-435 melanoma 91.6% | SW-620 colon 64.1% | MCF7 breast 43.7% | HCT-116 colon 45% | HCC-2998 colon 84.9% | KM12 colon 81.7%

CC(=O)C1CCC2C3CC=C4CC(SC(=N)N)CCC4(C)C3CCC12C (configuration not stated)
inactive: T-47D breast 40.9% | BT-549 breast 76.4% | KM12 colon 31.8%
active: MDA-MB-435 melanoma 9.68% | SW-620 colon -75.2% | MCF7 breast -2.29% | HCT-116 colon 1.01% | HCC-2998 colon -52.3%

NC(=O)c1cccc(-n2ccc3cc(NC(=O)Nc4ccc(Cl)c(C(F)(F)F)c4)ccc32)n1
inactive: T-47D breast 68.5% | BT-549 breast 69.8% | MDA-MB-435 melanoma 74.9% | SW-620 colon 111% | MCF7 breast 43.8% | HCT-116 colon 67% | HCC-2998 colon 96.3% | KM12 colon 64.4%

CC[C@@H](C(=O)[C@H](C)[C@H](O)[C@@H](C)[C@H]1O[C@H]([C@@H](CC)C(=O)O)CC[C@H]1C)C1O[C@]2(C=C[C@@H](O)[C@]3(CC[C@@](C)([C@H]4CC[C@](O)(CC)[C@H](C)O4)O3)O2)[C@H](C)C[C@@H]1C (some centres not stated)
inactive: T-47D breast 25.5% | SW-620 colon 24% | HCT-116 colon 22.2% | KM12 colon 24.5%
active: BT-549 breast 6.06% | MDA-MB-435 melanoma -16.3% | MCF7 breast 3.7% | HCC-2998 colon 8.29%

O=C1CC(SC(=S)C2CCCC2=O)C(=O)N1 (configuration not stated)
inactive: T-47D breast 93.9% | BT-549 breast 100% | MDA-MB-435 melanoma 114% | SW-620 colon 110% | MCF7 breast 90.8% | HCT-116 colon 99.2% | HCC-2998 colon 108% | KM12 colon 103%

O=C(Nc1ccccc1)Nc1ncnc2c1ncn2-c1ccccc1
inactive: T-47D breast 51.3% | BT-549 breast 89.4% | MDA-MB-435 melanoma 84.8% | SW-620 colon 94% | MCF7 breast 78.9% | HCT-116 colon 29.2% | HCC-2998 colon 92.6% | KM12 colon 87.4%

CCOC(=O)c1sc2ncnc(Nc3ccc(NC(=O)Nc4ccc(Cl)cc4)cc3)c2c1C
inactive: T-47D breast 45.4% | BT-549 breast 61.8% | MDA-MB-435 melanoma 59.4% | SW-620 colon 63.7% | MCF7 breast 52.1% | HCT-116 colon 17% | HCC-2998 colon 90.3% | KM12 colon 55.3%

CS(=O)(=O)c1nccc(-c2c(-c3cccc(OCCc4ccccc4)c3)nc3sccn23)n1
inactive: T-47D breast 92.4% | BT-549 breast 116% | MDA-MB-435 melanoma 104% | SW-620 colon 98.2% | MCF7 breast 69.2% | HCT-116 colon 83.9% | HCC-2998 colon 109% | KM12 colon 104%

CN1CCN(c2cc3c(cc2F)c(=O)c(C(=O)O)cn3-c2ccc(F)cc2)CC1
inactive: T-47D breast 99.9% | BT-549 breast 92.4% | MDA-MB-435 melanoma 103% | SW-620 colon 98% | MCF7 breast 104% | HCT-116 colon 95.5% | HCC-2998 colon 106% | KM12 colon 99%

O=C1CCn2c1c(O)c1ccccc1c2=O
inactive: T-47D breast 94.5% | BT-549 breast 113% | MDA-MB-435 melanoma 99.5% | SW-620 colon 101% | MCF7 breast 94.8% | HCT-116 colon 107% | HCC-2998 colon 109% | KM12 colon 109%

COc1cc(C2CC(c3cc(Cl)c(C)cc3O)=NN2c2ccc(S(N)(=O)=O)cc2)cc(OC)c1OC (configuration not stated)
active: T-47D breast -1.47% | MCF7 breast -15.4% | HCT-116 colon -14.3% | HCC-2998 colon -20.6% | KM12 colon 2.06%
inactive: BT-549 breast 30.9% | MDA-MB-435 melanoma 20.9% | SW-620 colon 18.8%

Cc1c(O)c(=O)ccn1C1CCC(CC2CCC(n3ccc(=O)c(O)c3C)CC2)CC1 (configuration not stated)
inactive: T-47D breast 32.3% | BT-549 breast 31.5% | MDA-MB-435 melanoma 33.3% | SW-620 colon 43.1% | MCF7 breast 15.9% | HCT-116 colon 28.4% | HCC-2998 colon 55.6% | KM12 colon 46.5%

COc1cc(C(=O)/C=C/c2c[nH]c3ccccc23)cc(OC)c1OC
inactive: T-47D breast 63.2% | SW-620 colon 37.3% | MCF7 breast 12.5% | HCT-116 colon 12.2% | HCC-2998 colon 19.6% | KM12 colon 11.5%
active: BT-549 breast -9.31% | MDA-MB-435 melanoma 7.59%

Nc1nc(Cn2c(-c3nonc3N)nc3ccccc32)nc(N2CCCCC2)n1
inactive: T-47D breast 83% | BT-549 breast 89% | MDA-MB-435 melanoma 39.2% | SW-620 colon 94.4% | MCF7 breast 83.5% | HCT-116 colon 87.7% | HCC-2998 colon 95.9% | KM12 colon 75.6%

O=C(CCCSc1nc(-c2ccc(Cl)cc2)cc(-c2ccc(Cl)cc2)n1)NO
active: MCF7 breast 2.7% | HCC-2998 colon 7.09%
inactive: T-47D breast 24.6% | BT-549 breast 31.9% | MDA-MB-435 melanoma 24% | SW-620 colon 23.9% | HCT-116 colon 11.5% | KM12 colon 26.3%

O=C1/C(=C/c2ccc3c(c2)OCO3)SC(=S)N1C1c2ccccc2Oc2ccccc21
inactive: T-47D breast 104% | BT-549 breast 91.1% | MDA-MB-435 melanoma 96.5% | SW-620 colon 103% | MCF7 breast 91.6% | HCT-116 colon 92.9% | HCC-2998 colon 80.1% | KM12 colon 96.6%

COc1cc2c3c(n([C@H]4CCOC4)c(=O)c2cc1OC)-c1cc2c(cc1C3=O)OCO2
inactive: T-47D breast 11.8% | BT-549 breast 48.2% | MDA-MB-435 melanoma 59.3% | SW-620 colon 46.2% | MCF7 breast 14.2% | HCT-116 colon 31% | HCC-2998 colon 70.5% | KM12 colon 57.1%

CCN(CC)CCCC(C)Nc1c2ccc(Cl)cc2nc2ccc(OC)cc12 (configuration not stated)
active: MDA-MB-435 melanoma -18.9% | SW-620 colon -19.1% | MCF7 breast -11.6%
inactive: T-47D breast 14% | BT-549 breast 56.2% | HCT-116 colon 12.3% | HCC-2998 colon 15.3% | KM12 colon 22.1%

CC1(C)N=C(N)N=C(N)N1c1cccc(C#N)c1
inactive: T-47D breast 99.7% | BT-549 breast 81.6% | MDA-MB-435 melanoma 36.2% | SW-620 colon 29.9% | MCF7 breast 52% | HCT-116 colon 17.1% | HCC-2998 colon 58.4% | KM12 colon 47.7%

COc1cc(/C=C2\CCCC3C2=Nc2ccccc2NC3c2cc(OC)c(OC)c(OC)c2)cc(OC)c1OC (configuration not stated)
inactive: T-47D breast 23.9% | MCF7 breast 36.9%
active: BT-549 breast -16.4% | MDA-MB-435 melanoma 3.26% | SW-620 colon 5.74% | HCT-116 colon -58.4% | HCC-2998 colon -60.2% | KM12 colon -65.3%

CCN1CC(CCN2CCOCC2)C(C(c2ccccc2)c2ccccc2)C1=O (configuration not stated)
inactive: T-47D breast 99.6% | BT-549 breast 109% | MDA-MB-435 melanoma 99.3% | SW-620 colon 106% | MCF7 breast 97.9% | HCT-116 colon 114% | HCC-2998 colon 105% | KM12 colon 117%

O=C(CN(C1CCCCC1)C1CCCCC1)Nc1ccc(S(=O)(=O)c2ccc(NC(=O)CN(C3CCCCC3)C3CCCCC3)cc2)cc1
active: T-47D breast -38.1% | BT-549 breast -85.3% | MDA-MB-435 melanoma -39.5% | SW-620 colon -48.4% | MCF7 breast -40.7% | HCT-116 colon -86.3% | HCC-2998 colon -37.4% | KM12 colon -28.6%

O=C(Nc1ccc(OCc2nnc(-c3ccc(Cl)cc3)o2)c(F)c1)Nc1ccc(Cl)c(C(F)(F)F)c1
inactive: SW-620 colon 15.7%
active: T-47D breast 4.57% | BT-549 breast -13.9% | MDA-MB-435 melanoma 8.01% | MCF7 breast 3.17% | HCT-116 colon 2.12% | HCC-2998 colon 9.15% | KM12 colon 3.14%

CC(C)(C)OC(=O)N1CCc2c(sc3ncnc(N/N=C/c4ccc(Br)cc4)c23)C1
active: MDA-MB-435 melanoma -20.4%
inactive: T-47D breast 34.2% | BT-549 breast 74.9% | SW-620 colon 55% | MCF7 breast 12.6% | HCT-116 colon 47.3% | HCC-2998 colon 72.1% | KM12 colon 46.6%
